Reference: PubChem BioAssay (Tox21)
Records with an inconclusive call do not appear. Entries that show only a call come without a potency. The source made the active and inactive calls. Calls come from the whole dose curve; as a rule, active = well fitted cell-killing curve with a large enough effect in the repeat runs; inconclusive = weak or mixed curves, or effect the other way; inactive = no such curve, though single readings can be large or run the other way.

experiment: qHTS assay to identify small molecule antagonists of the vitamin D receptor (VDR) signaling pathway - cell viability counter screen (AID 743225); settings: VDR-bla HEK293T viability, CellTiter-Glo luminescence, 16 h; series mostly up to 61 µM; note: nearly all actives have a fitted effect of over 50% in size
Source text: U.S. Tox21 Program National Center for Advancing Translational Sciences [NCATS] NIH Chemical Genomics Center [NCGC] U.S. Environmental Protection Agency [EPA] National Institutes of Environmental Health Sciences [NIEHS] National Toxicology Program [NTP] U.S. Food and Drug Administration [FDA] Tox21 Assay Overview: The vitamin D receptor (VDR), a member of nuclear hormone receptor superfamily, plays a critical role in calcium homeostasis and bone metabolism. It is also involved in cell differentiation and growth, and thrombogenicity. To identify the compounds that inhibit VDR signaling, the VDR-UAS-bla HEK 293T cell line (Invitrogen, Carlsbad, CA, USA) containing a beta-lactamase reporter gene under the control of an upstream activator sequence (UAS) was used to screen the Tox21 10K compound library. The cytotoxicity of the Tox21 compound library against the VDR-bla cell line was tested in parallel by measuring the cell viability using CellTiter-Glo assay (Promega, Madison, WI) in the same wells.
Tox21 Assay Protocol Summary: VDR-bla cells were dispensed at 2,000 cells/5 uL of assay medium per well into black wall/clear-bottom 1536-well plates using a Multidrop Combi (Thermo Fisher Scientific, Waltham, MA) dispenser. After the assay plates were incubated at a 37C and 5% CO2 for 4 h, 23 nL of compounds dissolved in DMSO, positive controls or DMSO only was transferred to the assay plate by a Pintool station (Kalypsys, San Diego, CA), followed by addition of 1 uL of 1-alpha, 25-Dihydroxy Vitamin D3 (3 nM, final concentration in the wells) using a Bioraptr Flying Reagent Dispenser (FRD) workstation (Beckman Coulter, Indianapolis, IN). The plates were incubated at 37C and 5% CO2 for 16 h, and then 1 uL of LiveBLAzerTM B/G FRET substrate was added using a Bioraptr FRD. The plates were incubated at room temperature for 2 h and fluorescence intensity was measured by an Envision plate reader (PerkinElmer, Shelton, CT). For cell viability readout that measures cytotoxicity, 3 ul/well of CellTiter-Glo reagent was added into the assay plates using a Bioraptr FRD. After 30 min incubation at room temperature, the luminescence intensity in the plates was measured using a ViewLux plate reader (PerkinElmer).
Potency is the fitted concentration of half-maximal effect.

Structure (SMILES)	Potency
CC1=C(/C=C/C(C)=C/C=C/C(C)=C\C(=O)O)C(C)(C)CCC1	inactive
Cc1cc(F)ccc1-c1cc(N2CC[C@@H](O)[C@H]2CO)ncc1N(C)C(=O)C(C)(C)c1cc(C(F)(F)F)cc(C(F)(F)F)c1	13.6 µM (active)
CCCCCCCCCCCCCCCCCCNC(=O)OC1CCN(C(=O)OC[C@H](COC(=O)N(Cc2cccc[n+]2CC)C(=O)c2ccccc2OC)OC)CC1	21.3 µM (active)
CCCCCCCCOC(=O)c1cc(O)c(O)c(O)c1	27.5 µM (active)
O=[N+]([O-])c1ccc(O)c2ncccc12	inactive
Clc1nc(C(Cl)(Cl)Cl)c(Cl)c(Cl)c1Cl	inactive
c1ccc(-c2ccc(C(c3ccccc3)n3ccnc3)cc2)cc1 (stereo not given)	inactive
O=C1CCC/C=C\CCCCCCCCCC1	inactive
C=CCc1cc(S(=O)(=O)c2ccc(O)c(CC=C)c2)ccc1O	inactive
O=C1OC(=O)c2cc(-c3ccc4c(c3)C(=O)OC4=O)ccc21	inactive
Cc1ccc(Cl)c(N)c1Cl	inactive
COc1cc(/C=C/C(=O)CC(=O)/C=C/c2ccc(O)c(OC)c2)ccc1O	49.3 µM (active)
NCc1cccc(C2CCN(C(=O)c3ccc(C#Cc4ccccc4F)o3)CC2)c1	34.7 µM (active)
c1ccc2cc3c4ccccc4c4ccccc4c3cc2c1	inactive
O=C(Nc1ccccc1)c1cc(Cl)ccc1O	12.3 µM (active)
CN1CCN(c2ccccc2/C=C2\SCCN(c3ccc(Cl)c(Cl)c3)C2=O)CC1	43.6 µM (active)
CN[C@H]1CC[C@@H](c2ccc(Cl)c(Cl)c2)c2ccc(S(N)(=O)=O)cc21	21.9 µM (active)
COc1c(Br)cc(Br)c(C)c1Br	inactive
CCCCC/C=C\C=C\C(=O)OCC	inactive
CCCCCN=C(N)N/N=C/c1c[nH]c2ccc(OC)cc12	16.9 µM (active)

Structure (SMILES)	Potency
C[C@H]1O[C@@H](O[C@H]2CC[C@@]3(C)[C@H](CC[C@@H]4[C@@H]3C[C@@H](O)[C@]3(C)[C@@H](C5=CC(=O)OC5)CC[C@]43O)C2)C[C@H](O)[C@@H]1O[C@H]1C[C@H](O)[C@H](O[C@H]2C[C@H](O)[C@H](O[C@@H]3O[C@H](CO)[C@@H](O)[C@H](O)[C@H]3O)[C@@H](C)O2)[C@@H](C)O1	0.338 µM (active)
S=C1NC=NC2N=CNC12 (stereo not given)	7.77 µM (active)
Cc1ccc2nc(-c3ccc(N)cc3)sc2c1S(=O)(=O)O	inactive
O=C1CCCCCCCCCCCCCC1	inactive
O=C(CCN1CCC(c2ccccc2)C1)c1ccc2c(c1)OCCO2 (stereo not given)	inactive
CCSCC	inactive
COc1cc([C@@H]2c3cc4c(cc3[C@@H](O[C@@H]3O[C@@H]5CO[C@@H](C)O[C@H]5[C@H](O)[C@H]3O)[C@H]3COC(=O)[C@H]23)OCO4)cc(OC)c1O	inactive
O=C(CCCCCCCCc1cccnc1)N1CCC(C=C(c2ccccc2)c2ccccc2)CC1	inactive
CN(C[C@@H](CC[N+]12CCC(C3CCCCC3)(CC1)CC2)c1ccc(Cl)c(Cl)c1)C(=O)c1cc(C(F)(F)F)cc(C(F)(F)F)c1	27.5 µM (active)
CC(=O)[C@]1(O)Cc2c(O)c3c(c(O)c2[C@@H](O[C@H]2C[C@H](N)[C@H](O)[C@H](C)O2)C1)C(=O)c1ccccc1C3=O	inactive
Cc1cc(Br)ccc1NC(=O)CCl	19.5 µM (active)
CN1CC[C@H](c2c(O)cc(O)c3c(=O)cc(-c4ccccc4Cl)oc23)[C@H](O)C1	inactive
SC1CCCCC1	inactive
CN(C)CCOc1ccc(/C(=C(/CCCl)c2ccccc2)c2ccccc2)cc1	12.9 µM (active)
CCCCCCCC/C=C\CCCCCCCC(=O)N(CCO)CCO	inactive
C=C1C(CCl)(CCl)C2(Cl)C(Cl)C(Cl)C1(Cl)C2(Cl)Cl (stereo not given)	48.4 µM (active)
CCOc1ccc([N+](=O)[O-])cc1	22.2 µM (active)
CC(Cc1ccc(O)c(O)c1)C(C)Cc1ccc(O)c(O)c1 (stereo not given)	inactive
N#Cc1nc(Cl)c(Cl)c(Cl)c1Cl	19.5 µM (active)
CN1CCN(CCCN2c3ccccc3Sc3ccc(C(F)(F)F)cc32)CC1	23.9 µM (active)
